eIF4E-4G inh: eIF4E–eIF4G protein interaction inhibitors, primary screen, biochemical, uHTS, TR-FRET, eIF4GI fragment; hit rate 0.37% among 220,000; inhibition, % at 21.7 µM; Eukaryotic translation initiation factor 4E (Mus musculus) + Eukaryotic translation …; AID 782, 2007; TR-FRET eIF4E-eIF4GI(517-606) binding, 2 h;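 further: 0% = full FRET control wells and 100% = background wells lacking eIF4GI fragment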
Target sequence (P63073 whole entry, looked up, the tested form may be a part): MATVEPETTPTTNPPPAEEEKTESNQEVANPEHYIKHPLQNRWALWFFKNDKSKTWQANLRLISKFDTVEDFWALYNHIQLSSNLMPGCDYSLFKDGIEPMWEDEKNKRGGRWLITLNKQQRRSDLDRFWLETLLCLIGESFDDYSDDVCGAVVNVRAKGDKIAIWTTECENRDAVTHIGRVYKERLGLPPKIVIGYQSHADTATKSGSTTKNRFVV
Target sequence (Q04637 whole entry, looked up, the tested form may be a part): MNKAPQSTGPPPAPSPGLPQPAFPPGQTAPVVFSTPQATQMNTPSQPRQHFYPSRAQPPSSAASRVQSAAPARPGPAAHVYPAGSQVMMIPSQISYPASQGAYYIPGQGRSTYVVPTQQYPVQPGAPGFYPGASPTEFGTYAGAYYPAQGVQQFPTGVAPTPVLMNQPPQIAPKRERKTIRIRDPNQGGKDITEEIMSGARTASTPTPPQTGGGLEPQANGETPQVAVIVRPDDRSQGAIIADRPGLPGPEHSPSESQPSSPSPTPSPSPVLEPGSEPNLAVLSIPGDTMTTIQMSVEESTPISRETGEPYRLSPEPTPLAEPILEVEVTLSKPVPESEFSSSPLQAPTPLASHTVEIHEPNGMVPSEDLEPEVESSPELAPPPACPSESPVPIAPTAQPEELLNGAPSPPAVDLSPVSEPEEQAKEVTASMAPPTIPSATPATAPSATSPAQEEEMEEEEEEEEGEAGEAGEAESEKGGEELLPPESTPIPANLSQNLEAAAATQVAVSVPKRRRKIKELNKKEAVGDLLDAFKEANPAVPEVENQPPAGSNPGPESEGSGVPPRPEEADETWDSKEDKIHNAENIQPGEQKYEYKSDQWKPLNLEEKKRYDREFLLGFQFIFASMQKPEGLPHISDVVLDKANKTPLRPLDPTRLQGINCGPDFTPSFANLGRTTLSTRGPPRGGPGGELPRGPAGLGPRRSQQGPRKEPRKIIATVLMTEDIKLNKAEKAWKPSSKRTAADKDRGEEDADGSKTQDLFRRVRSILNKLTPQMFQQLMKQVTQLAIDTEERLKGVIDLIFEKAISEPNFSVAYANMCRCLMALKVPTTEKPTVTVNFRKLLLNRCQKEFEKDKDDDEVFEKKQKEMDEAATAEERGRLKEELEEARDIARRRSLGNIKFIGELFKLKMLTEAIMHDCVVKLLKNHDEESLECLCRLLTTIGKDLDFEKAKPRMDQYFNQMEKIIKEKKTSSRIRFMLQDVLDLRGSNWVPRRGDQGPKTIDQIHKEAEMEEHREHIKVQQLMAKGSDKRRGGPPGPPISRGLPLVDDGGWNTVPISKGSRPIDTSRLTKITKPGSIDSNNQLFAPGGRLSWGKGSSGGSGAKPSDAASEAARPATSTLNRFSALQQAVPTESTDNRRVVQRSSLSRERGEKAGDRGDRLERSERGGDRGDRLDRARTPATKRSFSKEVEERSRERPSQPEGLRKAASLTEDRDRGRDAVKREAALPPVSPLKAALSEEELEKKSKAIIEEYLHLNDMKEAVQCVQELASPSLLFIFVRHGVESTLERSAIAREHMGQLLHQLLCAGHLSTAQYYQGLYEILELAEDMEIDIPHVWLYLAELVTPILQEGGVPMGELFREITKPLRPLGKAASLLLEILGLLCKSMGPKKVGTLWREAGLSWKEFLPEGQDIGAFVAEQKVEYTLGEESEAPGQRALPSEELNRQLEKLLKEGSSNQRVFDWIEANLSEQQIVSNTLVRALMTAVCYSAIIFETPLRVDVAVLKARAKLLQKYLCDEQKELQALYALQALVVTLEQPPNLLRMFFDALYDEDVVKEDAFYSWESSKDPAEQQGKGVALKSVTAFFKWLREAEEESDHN
p47phox inh: p47phox/p22phox peptide binding inhibitors, primary screen, biochemical, uHTS, NADPH oxidase regulatory subunit | Neutrophil cytosol factor 1 (Homo sapiens), P14598 | fluorescence polarization, 2 h | inhibition, % at 24.7 µM | hit rate 0.53% among 220,000;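 further: 0% = p47phox with labelled peptide and 100% = labelled peptide alone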
14-3-3 Bad PPI: inhibitors of 14-3-3 zeta/Bad binding, primary screen, biochemical, TR-FRET, bovine 14-3-3 zeta. 14-3-3 protein zeta/delta (Bos taurus), P63103. TR-FRET 14-3-3zeta/Dy647-pBad peptide displacement, 1 h. inhibition, % at 21.7 µM. hit rate 0.71% among 220,000;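 active means inhibition above about 70%, limit read from the data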;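 further: 0% = full 14-3-3 plus peptide FRET controls and 100% = background without 14-3-3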
Bim-Mcl-1: inhibitors of Bim peptide binding to Mcl-1, primary screen, biochemical, bead-based flow cytometry, multiplex. AID 1009, 2008. Bim peptide-Mcl-1 binding. Induced myeloid leukemia cell differentiation protein Mcl-1 (Homo sapiens), Q07820. hit rate 0.1% among 190,000. inhibition, % at 10 µM; in the data active means inhibition above about 40%;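 further: 0% = no compound tracer wells and 100% = peptide blocker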
Mcl1 Noxa PPI: Mcl-1/Noxa binding inhibitors, primary screen, biochemical, TR-FRET, 1536-well. TR-FRET Mcl-1/Noxa peptide binding, 2 h. hit rate 1.5% among 220,000. AID 1022, 2008. inhibition, % at 21.7 µM;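 active means compounds that cut the protein-peptide binding signal by more than 50% relative to plate controls in a single-dose test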;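 further: His-tagged Mcl-1 with rhodamine Noxa BH3 peptide and terbium anti-His antibody; 0% = Mcl-1 plus Noxa peptide wells and 100% = peptide-only wells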
Mcl1-Bid inh: Mcl-1/Bid binding inhibitors, primary screen, biochemical, TR-FRET, 1536-well | TR-FRET Mcl-1/Bid-Dy647 peptide binding | hit rate 0.97% among 220,000 | inhibition, % at 21.7 µM | AID 1021, 2008 | Induced myeloid leukemia cell differentiation protein Mcl-1 (Homo sapiens), Q07820;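 active means compounds that cut the binding signal by more than half at the single screening dose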;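 further: His-tagged Mcl-1 with europium anti-His antibody binding Bid BH3 peptide; 0% = Mcl-1 plus peptide wells and 100% = peptide-only wells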
Numbers without * were called inactive; / = not tested or not shown; [ ] = another dose, or the depositor's remark. Shown are actives, neighbours in structure and some others; about 3.4% of the full set was active somewhere.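 How the source made its calls, unless noted: active means inhibition above about 30% (limit read from the data); inactive means the rest.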

SMILES	eIF4E-4G inh	p47phox inh	14-3-3 Bad PPI	Bim-Mcl-1	Mcl1 Noxa PPI	Mcl1-Bid inh
Cc1cccc(C)c1NC(=O)N1C2CCC1CC(O)(c1cccnc1)C2 (stereo not given)	-1.9	5.2	-8.8	-4.0	53.0*	-9.0
NC(=O)N=Nc1c(O)[nH]c2ccc([N+](=O)[O-])cc12	1.8	-9.2	3.8	/	10.7	-8.6
COC(=O)Cn1cc(/C=N/NC(=O)COc2cccc3cccnc23)c2ccccc21	11.5	26.6	45.5	0.0	28.5	65.2*
Cc1ccc(C(=O)NC(C#N)=C(Cl)Cl)cc1	3.0	7.3	2.0	3.0	9.9	-3.7
Cc1cccc2c3nc4ccccc4nc3n(CCCN3C(=O)c4ccccc4C3=O)c12	6.4	-2.0	1.5	3.0	14.0	72.5*
COc1ccc(/C=C2\SC(=S)N(CCCC(=O)NNC(=O)c3ccccc3O)C2=O)cc1	7.0	3.6	2.8	-3.0	12.1	16.3
O=C(CCl)Nc1cccc(S(=O)(=O)NC2=NCCC2)c1	-7.6	-6.3	3.0	/	-7.5	-2.4
CC(=O)N(C1=C(N2CCOCC2)C(=O)c2ccccc2C1=O)c1ccc(C(=O)O)cc1	35.8*	4.1	0.1	/	-3.6	-5.8
COc1ccc(-c2nnc(Nc3nc4c(OC)cccc4s3)o2)cc1	-46.2	26.0	59.3	-3.0	56.8*	56.4*
CCc1ccccc1NC(=O)CSc1ccsc1[N+](=O)[O-]	8.4	-1.6	-5.3	-3.0	54.5*	-56.5
O=C(COC(=O)c1cc(=O)[nH]c2ccccc12)Nc1nc(-c2ccccc2)cs1	-1.4	-28.1	-10.9	-3.0	13.3	-5.8
O=C1C=C(O)c2cccc(O)c2C1=O	-13.8	-2.6	0.0	/	60.3*	-77.7
c1ccc(-n2nnc3cnccc32)cc1	30.6*	-10.4	-2.1	-1.0	-13.5	1.4
C/C=C/c1ccc(OCCCn2cncn2)c(OC)c1	14.7	5.0	74.1*	-2.0	15.2	26.6
C(=Nc1cccc2c(N=Cc3ccco3)cccc12)c1ccco1	9.1	-4.2	-0.5	4.0	58.4*	-15.0
C=CSc1sc(Cl)c(N(C)C)c1[N+](=O)[O-]	-1.5	4.8	-14.4	-2.0	15.8	-22.8
COc1cc(/C=N/NC(=O)c2ccccc2)ccc1O	-2.4	3.5	-7.3	0.0	14.6	-32.2
Cc1cccc(-n2c(SCC(=O)Nc3nnc(C)s3)nnc2-c2ccoc2C)c1	9.7	0.4	10.2	-8.0	-4.0	67.3*
Cc1ccc(S(=O)(=O)CCC(=O)OCC(=O)Nc2ncc(Cl)cc2Cl)cc1	3.1	-10.9	-7.5	-1.0	8.4	87.3*
O=C(Cc1ccc(Cl)c(Cl)c1)Nc1cccc(S(=O)(=O)N2CCOCC2)c1	-5.2	-13.2	-3.0	-1.0	9.9	7.2
CN(C)CCn1c(=O)n(-c2cccc(Cl)c2)c(=O)c2c3c(sc21)CCCCC3	2.6	-18.4	-0.1	/	5.5	-5.0
CCCC(C)NCC(=O)Nc1ccccc1-c1ccccc1 (stereo not given)	-6.5	-18.6	72.3*	-3.0	16.4	22.0
CC(=O)Nc1ccc(/C=N/N2CCCCC2)cc1	1.1	-8.8	-9.3	0.0	7.3	-29.5
Cc1cc(C)c2c(=O)n(CC(=O)N3CCC(N4CCCCC4)CC3)sc2n1	7.5	14.1	17.2	-2.0	46.1	-52.5
COc1ccc2cc(C(=O)C3CCCN(C(=O)Cc4c(C)noc4C)C3)ccc2c1 (stereo not given)	3.2	1.8	8.0	-1.0	-6.9	-11.2
SMILES	eIF4E-4G inh	p47phox inh	14-3-3 Bad PPI	Bim-Mcl-1	Mcl1 Noxa PPI	Mcl1-Bid inh
Cc1ccc(/C=[N+](\[O-])c2ccc(N(C)C)cc2)c2nsnc12	3.1	5.2	-20.5	2.0	48.1	-56.3
CCc1cc(SC#N)ccc1N	0.1	-3.5	-11.3	-2.0	14.9	-25.8
COc1ccc(C2C(C(C)=O)=C(O)C(=O)N2c2cccnc2)cc1OC (stereo not given)	1.7	-7.0	13.6	-2.0	3.2	-10.4
CCn1c(SCC(=O)Nc2ccc(-c3nc4ccc(C)cc4s3)cc2)nnc1-c1ccccc1	4.8	11.0	91.0*[fluorescence artefact?]	-5.0	65.7*	65.8*
COc1cc(NC(=O)CSc2nccc(C)n2)c(C)cc1[N+](=O)[O-]	1.5	-1.9	-28.2	-2.0	56.6*	-31.7
Cc1cc(C)c2c(c1)[C@@H]1C=CC[C@@H]1[C@H](c1ccc(S(=O)(=O)N3CCOCC3)cc1)N2	3.9	-6.4	-4.3	6.0	66.7*	16.6
Cc1c(N/N=C(\C#N)C(=O)c2ccc(Cl)cc2)c(=O)n(-c2ccccc2)n1C	2.4	8.7	-0.7	0.0	-24.4	-38.6
O=C(NCc1nc2ncc(Br)cc2[nH]1)c1ccccc1	-5.3	-19.5	-6.3	-1.0	5.9	73.4*
Cc1cc(C)nc(NS(=O)(=O)c2ccc(N)cc2)n1	-3.0	-4.3	3.8	-3.0	-10.5	-7.7
Cc1ccccc1OCC(=O)Nc1ccc2c(c1)Cc1ccccc1-2	-3.3	-3.3	29.8	-1.0	-5.5	-26.8
COc1ccc(-c2csc(Nc3ccc(S(=O)(=O)Nc4cc(OC)nc(OC)n4)cc3)n2)cc1	6.5	-34.5	-19.3	-2.0	38.6	-14.8
C=CCc1cc(C)ccc1OCCOCCn1ccnc1	-4.4	-6.4	1.2	-2.0	22.1	25.6
Nc1c(C(=O)N/N=C/c2cccnc2)oc2nc(-c3ccco3)cc(-c3ccco3)c12	8.6	-25.8	-2.4	/	48.2	-17.5
C[C@@H](C(=O)N1CCN(C(=O)OC(C)(C)C)CC1)n1cc(-c2cn([C@@H](C)C(=O)N3CCN(C(=O)OC(C)(C)C)CC3)nn2)nn1	29.5	4.1	1.0	/	10.3	-4.8
CN(Cc1ccccc1)S(=O)(=O)c1ccc(N2CCOCC2)nc1	-1.2	-5.1	2.1	/	-2.4	-31.0
Cc1cc(C(F)(F)F)nn1Cc1n[nH]c(=S)n1-c1cccc(Cl)c1	-4.4	2.3	-7.5	-6.0	15.0	-102.0
Cc1ccc(C)c(NC(=O)CSc2nnc(-c3ccncc3)n2N)c1	-27.1	34.1*	-8.5	0.0	-1.3	-2.5
COc1ccccc1C(=O)NCCc1c(C)[nH]c2c(C)ccc(F)c12	-2.0	-3.2	-3.2	-2.0	-0.4	-41.1

Bioassay records: PubChem BioAssay, several laboratories
